This is an account of results in PubChem BioAssay (Tox21).

Test [1] is described as follows: A CellTox Green Cytotoxicity Assay to monitor cytotoxicity in HEK293 cells - 32 hour (AID 1224881). Note: nearly all actives have a fitted effect of over 40% in size. Note: potency is the fitted concentration of half-maximal effect. An outline of the steps: (§1)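 HEK293 cells premixed with CellTox Green dye were seeded at 600 cells/well and left 5 h at 37 C/5% CO2 before pin transfer of 23 nL compound in DMSO. Fluorescence from dye bound to dead-cell DNA was read during 40 h treatment.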
The nature of test [2]: A CellTox Green Cytotoxicity Assay to monitor cytotoxicity in HepG2 cells - 0 hour (AID 1224882). Note: nearly all actives have a fitted effect of over 35% in size. An outline of the steps:
(§2)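 HepG2 cells were seeded together with the CellTox Green dye at 600 cells/well, left 5 h at 37 C/5% CO2, then given compounds in DMSO. Fluorescence from dye bound to dead-cell DNA was read repeatedly over 40 h of treatment at 37 C.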

Test [3] is described as follows: A CellTox Green Cytotoxicity Assay to monitor cytotoxicity in HepG2 cells - 32 hour (AID 1224883). Note: nearly all actives have a fitted effect of over 50% in size. Note: potency is the fitted concentration of half-maximal effect. An outline of the steps: as §2
Test [4] in a line: A CellTox Green Cytotoxicity Assay to monitor cytotoxicity in HEK293 cells - 8 hour (AID 1224884). Note: nearly all actives have a fitted effect of over 35% in size. Note: potency is the fitted concentration of half-maximal effect. An outline of the steps: as §1
Test [5] in a line: qHTS RealTime-Glo MT Cell Viability Assay in HepG2 cells - 16 hour (AID 1224885). Note: nearly all actives have a fitted effect of over 50% in size. Note: potency is the fitted concentration of half-maximal effect. An outline of the steps:
(§3)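 Viability was tracked continuously by NanoLuc luminescence from prosubstrate reduced by living HepG2 cells, at successive time points over 40 h of compound exposure. Cells with reagent were preincubated 5 h at 37 °C before compound addition.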
A general note: Quantitative high-throughput screening tests each substance at several concentrations.

Test [6] in a line: qHTS RealTime-Glo MT Cell Viability Assay in HEK293 cells - 24 hour (AID 1224886). For activity change, negative = cytotoxicity: top concentration of the series differs between compounds. Note: nearly all actives have a fitted effect of over 50% in size. Note: potency is the fitted concentration of half-maximal effect. An outline of the steps: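 Viability tracked continuously by luminescence as live cells reduce a prosubstrate for NanoLuc; HEK293 cells preincubated 5 h, compound-treated at 37 C, and read at 0, 8, 16, 24, 32 and 40 h.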
Test [7] is described as follows: qHTS RealTime-Glo MT Cell Viability Assay in HEK293 cells - 8 hour (AID 1224887). For activity change, negative = cytotoxicity: top concentration of the series differs between compounds. Note: nearly all actives have a fitted effect of over 50% in size. Note: potency is the fitted concentration of half-maximal effect. An outline of the steps:
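HEK293 cells mixed with RealTime-Glo reagents (NanoLuc plus cell-permeant prosubstrate) at 600 cells/well, preincubated 5 h at 37 C/5% CO2, then given 23 nL compound in DMSO. Nonlytic luminescence from viable cells was read at 0, 8, 16, 24, 32 and 40 h.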

The nature of test [8]: A CellTox Green Cytotoxicity Assay to monitor cytotoxicity in HEK293 cells - 16 hour (AID 1224888). Note: nearly all actives have a fitted effect of over 35% in size. An outline of the steps: as §1
Test [9] is described as follows: A CellTox Green Cytotoxicity Assay to monitor cytotoxicity in HepG2 cells - 8 hour (AID 1224890). Note: nearly all actives have a fitted effect of over 45% in size. Note: potency is the fitted concentration of half-maximal effect. An outline of the steps:
as §2

The nature of test [10]: qHTS RealTime-Glo MT Cell Viability Assay in HepG2 cells - 0 hour (AID 1224889). Note: nearly all actives have a fitted effect of over 50% in size. An outline of the steps:
as §3

“And” between values parts separate entries of the source, which are not always exact repeats. Identical values can stand only once. Records with an inconclusive call do not appear. The source holds several records for some structures; these can differ, active in one and inactive in another. The source made the active and inactive calls. Calls come from the whole dose curve; as a rule, active = well fitted curve in the direction sought with a large enough effect in the repeat runs; inconclusive = weak or mixed curves; inactive = no such curve, though single readings can be large; an effect the other way counts as inactive or inconclusive.
% is set by controls: 0 for no effect and ±100 for the full control effect.

As for `COC1CC(=C(c2cccs2)c2cccs2)C[N+](C)(C)C1` (stereo not drawn), the Potency entry in [1], in [2], in test [3], in test [4], in [5] and in [6] was “inactive” in each case. Also, the Potency entry in [7], in [8] and in [9] was “inactive” throughout.
Turning to `CCCN(CCC)c1c([N+](=O)[O-])cc(C(C)C)cc1[N+](=O)[O-]`, the Potency result in test [1], in [2], in test [3], in [4], in test [5] and in test [6] was “inactive” throughout. Also, the Potency entry in test [7], in [8] and in test [9] was “inactive” throughout. In test [10], the molecule was classed as inactive.
Take `O=C([O-])c1ccccn1.O=C([O-])c1ccccn1.O=C([O-])c1ccccn1.[Cr+3]`: the Potency entry in test [1], in test [2], in [3], in test [4], in [5] and in [6] was “inactive” each time. Further, the Potency entry in [7], in test [8] and in [9] was “inactive” in each case. The molecule was classed as inactive in test [10].
Consider `CCCCNC(=O)OCC#CI`, for which the Potency in test [1] was 54.9 µM (active); in test [3], 54.9 µM (active); in [5], 10.9 µM (active) and 4.9 µM (active); in [6] it was 21.8 µM (active) and 21.9 µM (active); in test [7] it was 24.5 µM (active). Further, the Potency result in [2], in test [4], in test [8] and in test [9] was “inactive” throughout.
For the molecule `CCCBr`, the Potency entry in test [1], in [2], in test [3], in [4], in test [5] and in test [6] was “inactive” in each case. Further, the Potency result in test [7], in [8] and in [9] was “inactive” each time. Also, the molecule was called inactive in [10].
Regarding `CC(Oc1cc(Cl)c(Cl)cc1Cl)C(=O)O` (stereo not drawn), the Potency entry in test [1], in test [2], in test [3], in [4], in [5] and in test [6] was “inactive” throughout. In addition, the Potency entry in test [7], in [8] and in test [9] was “inactive” throughout.
Consider `CCCC1CCCCN1` (stereo not drawn), for which the Potency entry in test [1], in test [2], in [3], in test [4], in [5] and in test [6] was “inactive” throughout. Moreover, the Potency result in [7], in test [8] and in test [9] was “inactive” each time. Moreover, the molecule was called inactive in test [10].
As to `CN[C@@H](C)[C@H](O)c1ccccc1`, the Potency result in [1], in test [2], in test [3], in [4], in [5] and in test [6] was “inactive” in each case. The Potency result in [7], in [8] and in test [9] was “inactive” each time. The outcome in test [10] was inactive.
Turning to `CCC1(C2=NCCN2)Cc2ccccc2O1` (stereo not drawn), the Potency result in [1], in [2], in test [3], in [4], in test [5] and in test [6] was “inactive” each time. Moreover, the Potency result in test [7], in test [8] and in [9] was “inactive” throughout. Besides, the outcome in test [10] was inactive.
Take `C=CC(=O)OCC`: the Potency result in [1], in [2], in [3], in test [4], in test [5] and in test [6] was “inactive” throughout. Besides, the Potency result in test [7], in test [8] and in [9] was “inactive” each time. Also, the molecule was classed as inactive in test [10].
As for `C[N+](C)(C)CC1CO1` (stereo not drawn), the Potency entry in test [1], in test [2], in test [3], in test [4], in [5] and in test [6] was “inactive” throughout. Further, the Potency result in [7], in test [8] and in [9] was “inactive” throughout. Besides, the outcome in test [10] was inactive.
In the case of `CCCSP(=S)(OCC)Oc1ccc(SC)cc1` (stereo not drawn), the Potency entry in test [1], in test [2], in test [3], in test [4], in test [5] and in [6] was “inactive” in each case. The Potency entry in [7], in test [8] and in test [9] was “inactive” throughout.
For `CCC[N+](CCC)(CCC)CCC`, the Potency entry in test [1], in test [2], in test [3], in [4], in test [5] and in test [6] was “inactive” each time. The Potency entry in test [7], in [8] and in test [9] was “inactive” in each case. In addition, in test [10], the molecule was called inactive.
Turning to `CCc1ccccc1N`, the Potency entry in [1], in test [2], in [3], in test [4], in test [5] and in test [6] was “inactive” in each case. Further, the Potency result in test [7], in [8] and in [9] was “inactive” in each case. Moreover, the result in test [10] was inactive.
Turning to `CCOC(=O)NC(O)C(Cl)(Cl)Cl` (stereo not drawn), the Potency entry in test [1], in [2], in [3], in test [4], in test [5] and in test [6] was “inactive” throughout. The Potency entry in test [7], in [8] and in [9] was “inactive” throughout. For the same molecule, the outcome in [10] was inactive.
For `C[C@]12C=CC3=C4CCC(=O)C=C4CC[C@H]3[C@@H]1CC[C@@H]2O`, the Potency result in test [1], in [2], in test [3], in [4], in test [5] and in test [6] was “inactive” throughout. The Potency entry in [7], in test [8] and in test [9] was “inactive” throughout. Moreover, the molecule was called inactive in [10].
For `O=C(Cl)OCCOCCOC(=O)Cl`, the Potency entry in test [1], in test [2], in test [3], in test [4], in [5] and in test [7] was “inactive” in each case. Further, the Potency result in test [8] and in test [9] was “inactive” in each case. Further, in test [10], the outcome was inactive.
For the molecule `Nc1ccccc1C(=O)OCCc1ccccc1`, the Potency in [1] is 21.9 µM (active); in test [3], 21.9 µM (active); in [4] it was “inactive and 34.7 µM (active)”; in [6], 21.9 µM (active); in test [7], 21.9 µM (active); in [9], “inactive and 24.5 µM (active)”. In addition, the Potency entry in test [2] and in test [5] was “inactive” each time. Also, the call in test [10] was inactive.
For `C=C(C)C(=O)OCCCCOC(=O)C(=C)C`, the Potency result in test [1], in test [2], in test [3], in test [4], in test [5] and in [7] was “inactive” each time. For the same molecule, the Potency entry in test [8] and in test [9] was “inactive” in each case. In addition, the molecule was called inactive in [10].
As for `Nc1c(Br)cc(Br)c2c1C(=O)c1ccccc1C2=O`, the cytotoxicity increase was -1.22% [at 15.8 µM] (inactive) in test [1], -5.33% [at 15.8 µM] (inactive) in test [3], -10.2% [at 15.8 µM] (inactive) in test [4] and -5.92% [at 15.8 µM] (inactive) in [9]. In addition, the cytotoxicity in test [2] was -4.24% [at 15.8 µM] (inactive). In addition, the activity change, negative = cytotoxic in [5] was -7.09% [at 15.8 µM] (inactive). For the same molecule, in test [8], the activity change was -11% [at 15.8 µM, stronger effect = higher value] (inactive). Besides, the activity change, negative = cytotoxicity in test [10] is -16.3% [at 15.8 µM] (inactive).
With `CCCCCCCCP(=O)(O)O`, the Potency result in [1], in test [2], in [3], in [4], in [5] and in test [7] was “inactive” each time. Besides, the Potency entry in [8] and in test [9] was “inactive” throughout. In addition, the result in test [10] was inactive.
As to `O=C1c2ccccc2C(=O)N1SC(Cl)(Cl)Cl`, the Potency in [1] is 21.6 µM (active) and 8.71 µM (active); in test [3] it was 24.2 µM (active) and 12.3 µM (active); in test [5], 19.5 µM (active); in test [6] it was 5.42 µM (active) and 6.16 µM (active). In addition, the Potency result in test [2], in test [4], in test [8] and in test [9] was “inactive” in each case. In addition, the molecule was called inactive in [10].
As to `O=C(Cc1ccccc1)OCCc1ccccc1`, the Potency result in test [1], in test [2], in [3], in test [4], in test [5] and in test [7] was “inactive” each time. For the same molecule, the Potency entry in test [8] and in test [9] was “inactive” in each case. In test [10], the molecule was called inactive.
